Compounds without any hit were thinned out: in the full panel of roughly 79,000, 15% have a hit. A number with no mark means an inactive call. Activity calls are given as the source filed them. No stated cut-off is given here; in the data, active means growth inhibition above about 70%; inactive means the rest.
Columns and labels:
[1] = NCI Yeast Anticancer Drug Screen. Data for the rad50 strain (AID 155);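 further: 0% = growth of vehicle-only cultures of the same strain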; details: S. cerevisiae rad50 strain growth inhibition, active compounds read high
Outline: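 Relative growth inhibition (compound vs vehicle) was measured in yeast with a defined repair-gene alteration.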

[2] = NCI Yeast Anticancer Drug Screen. Data for the mec2-1 strain (AID 157); details: S. cerevisiae mec2-1 strain, active compounds read high
Outline: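 Test agents were screened against the mec2-1 yeast strain, with defined DNA repair or cell cycle alteration. Growth was scored as inhibition against vehicle-only controls.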

[3] = NCI Yeast Anticancer Drug Screen. Data for the sgs1 mgt1 strain (AID 161);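 further: 0% = growth of cultures given vehicle only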; details: S. cerevisiae sgs1 mgt1 strain, active compounds read high
Outline: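 Inhibition of yeast growth, normalised to vehicle-treated controls, is reported for a strain bearing genetic alterations in DNA damage repair.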

[4] = NCI Yeast Anticancer Drug Screen. Data for the cln2 rad14 strain (AID 165);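 further: 0% = growth equal to vehicle treated cultures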; details: S. cerevisiae cln2 rad14 strain, active compounds read high
Outline: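 Growth of compound-exposed yeast (cln2 rad14 genotype) measured and expressed as inhibition relative to vehicle.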

[5] = NCI Yeast Anticancer Drug Screen. Data for the bub3 strain (AID 167); details: S. cerevisiae bub3 mutant strain, active compounds read high
Outline: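 Screening used yeast with an engineered genetic alteration affecting cell cycle control. Compound-exposed cultures were compared with vehicle cultures, and reduced growth was taken as inhibition.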

[6] = NCI Yeast Anticancer Drug Screen. Data for the mlh1 rad18 strain (AID 175); details: S. cerevisiae mlh1 rad18 strain growth inhibition, active compounds read high
Outline: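 In this whole-cell yeast screen, a strain with altered DNA damage repair is challenged with compound, and its growth is measured against matched vehicle-treated controls.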

[7] = at 5.0 µM (retest, dose inferred, filed as 0.5)
[8] = at 50.0 µM (retest, dose inferred, filed as 5.0)

Structure (SMILES) | growth inhibition [1, 7] | growth inhibition [1, 8] | growth inhibition ([1]; at 50.0 µM) | growth inhibition [2, 7] | growth inhibition [2, 8] | growth inhibition ([2]; at 50.0 µM) | growth inhibition [3, 7] | growth inhibition [3, 8] | growth inhibition ([3]; at 50.0 µM) | growth inhibition [4, 7] | growth inhibition [4, 8] | growth inhibition ([4]; at 50.0 µM) | growth inhibition [5, 7] | growth inhibition [5, 8] | growth inhibition ([5]; at 50.0 µM) | growth inhibition [6, 7] | growth inhibition [6, 8] | growth inhibition ([6]; at 50.0 µM)
CC(C)c1cc(O)c2c(c1O)C1CC3C(C)(C)CCC[C@]23C(=O)O1 (some centres not stated) | 1% | 49% | 92.5% (active) | 9% | 82% (active) | 95% (active) | -5% | 76% (active) | 92% (active) | 4% | 61% | 88.2% (active) | 1% | 64% | 94.7% (active) | 3% | 68% | 96.2% (active)
CN(C)c1ncnc2c1ncn2C | 29% | 61% | 70.8% (active) | 15% | 81% (active) | 61.4% | 16% | 53% | 59.1% | -1% | 38% | 17.4% | 20% | 98% (active) | 38.7% | 26% | 72% (active) | 61.4%
CCOC(=O)C(=C=C=C(c1ccccc1)c1ccccc1)C(=O)OCC | -3% | 6% | 33.9% | -2% | 17% | 23.5% | -3% | 40% | 78.2% (active) | 0% | 1% | 50.1% | -4% | 6% | 31% | -4% | 6% | 50.5%
O=C(CNC(=O)Nc1ccc(NC(=O)NCC(=O)Nc2ccc(C3=NCCN3)cc2)cc1)Nc1ccc(C2=NCCN2)cc1 | 3% | -2% | 98.2% (active) | -16% | -3% | 88.4% (active) | 2% | -3% | 98.8% (active) | 5% | 5% | 30.7% | 0% | -5% | 96.4% (active) | 4% | 20% | 95.2% (active)
COc1c(I)cc(I)c(O)c1I | 6% | 39% | 94.4% (active) | 10% | 80% (active) | 93.8% (active) | 7% | 64% | 91% (active) | 10% | 36% | 88.1% (active) | 3% | 36% | 69.9% | 9% | 77% (active) | 94.2% (active)
CCCCCCCCCCCCCCCC(=O)N1CC[N+](C)(CC2=CC3(Cl)C(Cl)=C(Cl)C2(Cl)C3(Cl)Cl)CC1 (configuration not stated) | 99% (active) | 99% (active) | 98.8% (active) | 99% (active) | 99% (active) | 99.2% (active) | 98% (active) | 99% (active) | 99.2% (active) | 96% (active) | 98% (active) | 98.5% (active) | 99% (active) | 99% (active) | 98.8% (active) | 99% (active) | 99% (active) | 98.7% (active)
COc1ccc2nc3c([N+](=O)[O-])ccc(NCCCN(C)C)c3c(N)c2c1 | 6% | 86% (active) | 90.3% (active) | 9% | 70% (active) | 85.7% (active) | 24% | 75% (active) | 92.5% (active) | 16% | 50% | 34.5% | -22% | 85% (active) | 44.5% | -14% | 95% (active) | 88.6% (active)
COc1ccc(C(c2ccc(C(C)C)cc(OC)c2=O)c2ccc(C(C)C)cc(OC)c2=O)cc1 | 7% | 54% | 22.4% | -1% | 39% | 42.2% | 6% | 61% | 13.2% | -2% | 37% | 10.2% | 0% | 16% | 9% | -4% | 41% | 29.2%
O=C(O)c1ccccc1/C=C1\Cc2ccc3c(c2C1=O)CCCC3 | 18% | 18% | 81.6% (active) | 6% | 6% | 83.1% (active) | 6% | 6% | 81.3% (active) | -4% | -4% | 85.5% (active) | -5% | -5% | 81.5% (active) | 12% | 12% | 79.9% (active)
